Compounds with a hit are over-represented: about 1.1% of the library has one in this group of screens.
SSB-PriA inh = blocks PriA binding to SSB C-terminal tail; AlphaScreen SSBct-PriA binding, biotinylated peptide; inhibition, % at 33 µM; hit rate 0.6% among 430,000; AID 1272365; in the data active = inhibition mostly above about 37%, no sharp cut-off; inactive = mostly below about 20%;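 also: plate controls were negative control peptide for no effect and reference peptide for full effect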
Mtb hypoxia inh = inhibitors of hypoxia-regulated fluorescent reporter in Mycobacterium tuberculosis; fluorescence inhibition, % (test concentration not listed); hit rate 0.1% among 300,000; AID 1159583; M. tuberculosis hypoxia-regulated fluorescent reporter, fluorescence; in the data active = fluorescence inhibition mostly above about 23%, no sharp cut-off; inactive = mostly below about 17%
ugtP null kill = compounds lethal to S. aureus RN4220 ugtP deletion mutant; OD600 growth, 16 h; growth inhibition, % (concentration not given with the values); hit rate 0.54% among 330,000; in the data active = growth inhibition above about 68%;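 also: plate controls were untreated wells for no effect and antibiotic for full effect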
Sa RN4220 lethal = kills Staphylococcus aureus RN4220; inhibition, % (no concentration beside the values); S. aureus RN4220 growth, OD600, 16 h; hit rate 0.33% among 330,000; in the data active = inhibition above about 85%;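 also: plate controls were untreated cells for no effect and reference antibiotic for full effect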
Numbers without * were called inactive; x = no result given; ! = a repeat was not active.

SMILES	SSB-PriA inh	Mtb hypoxia inh	ugtP null kill	Sa RN4220 lethal
COc1ccc(-c2noc(-c3ccc4c(c3)OCO4)n2)cc1	-12	3	0	6
O=C(COc1ccc(Cl)cc1)Nc1ccccc1-c1nc2ccccc2s1	-13	x	x	x
CCOc1ccccc1-n1nnc(C(=O)Nc2ccccc2)c1C(C)C	-6	x	x	x
COc1ccc(-c2nc(N3CCCCCC3)sc2C(=O)c2ccccc2)cc1	-10	x	73	0
Cc1cc2ccccc2n1CCNC(=O)Cc1ccccc1	44*	-4	1	-3
O=[N+]([O-])c1cccnc1Sc1ccccc1	82*	x	x	x
O=C(c1ccco1)N(CC1CCCO1)c1nc(-c2ccccc2)cs1 (configuration not stated)	-8	-5	86*	-7
Fc1cccc(COc2ccccc2CNc2ccccc2)c1	-45	13	17	-4
Cc1ccc(C)c(N2CCN(c3nc4ccccc4c(=O)n3Cc3ccccc3)CC2)c1	104*	1	12	0
Oc1c(Br)cc(C=Nc2ccc3nc(-c4ccccc4)[nH]c3c2)c(O)c1Br	21	x	x	x
O=C(CSc1nc(-c2ccccc2)cs1)Nc1ccccc1[N+](=O)[O-]	48*	5	0	1
O=C(NNC1=C(C(=O)C(F)(F)F)CCC1)c1ccccc1O	1	-8	101*	100*
Cc1nc(C(C)C)c(C(=O)Nc2nc(-c3ccccn3)cs2)s1	59*	x	x	x
Cn1nnnc1SCc1ccc(O)c2ncccc12	124*	x	x	x
CC(OC(=O)c1ccc2ccccc2n1)C(=O)c1ccc(F)cc1 (configuration not stated)	-11	x	x	x
O=C(Nc1ccc(N2CCCCC2)c(Cl)c1)c1ccc(N2CCOCC2)c([N+](=O)[O-])c1	14	7	15	-3
O=C1NC(=S)SC1=Cc1ccc(N(CCCl)CCCl)cc1	6	19	80	87*
Cc1cc(C(=O)N2CCN(CC(O)c3ccco3)CC2)no1 (configuration not stated)	-7	x	x	x
Cc1ccc(C(=O)OCC(=O)NC2CCCC(C)C2C)cc1S(=O)(=O)N1CCCCC1 (configuration not stated)	-9	24*	-4	2
COCCN=c1scc(-c2cccs2)n1N=Cc1ccc(O)c(O)c1O	44	5	-9	11
Cc1cc(C)c(Cn2cnc(-c3ccc([N+](=O)[O-])cc3)c2)c(C)c1	50*	-6	-35	-6
C[C@H](NC(=O)CCc1csc(NC(=O)c2ccc(=O)[nH]c2)n1)c1ccccc1	-12	x	x	x
O=C1Nc2ccccc2/C1=C/C(=O)c1cccs1	-4	x	94*	98
Cc1cc(OCCn2cc(/C(N)=N/O)c3ccccc32)ccc1Cl	x	3	93*	11
CCOC(=O)C1CCc2sc(NC(=O)C3CSCCC(=O)N3)nc21 (configuration not stated)	-2	x	x	x
SMILES	SSB-PriA inh	Mtb hypoxia inh	ugtP null kill	Sa RN4220 lethal
CCOc1ccccc1NC(=O)CN1C(=O)NC(CCC(=O)O)(c2ccccc2)C1=O (configuration not stated)	20	x	x	x
Oc1ccc(-c2nccc(-c3ccccn3)n2)cc1	1	2	1	9
CC(C)C[C@@H](C(=O)NCc1ccco1)N1C(=O)N2CCc3c([nH]c4ccccc34)[C@@]2(C)C1=O	19	x	-5	0
C=CCOc1ccc(C(O)=C2C(=O)C(=O)N(CCCN3CCOCC3)C2c2ccccc2)cc1 (configuration not stated)	-11	x	x	x
Cc1cc(C)c(OC2(c3ccccc3)OC(=O)c3ccccc32)c(C)c1 (configuration not stated)	-21	16	85*	-3
CCN(CC)C(=O)c1ccc2c(c1)C1C(Cl)C(Sc3ccccc3[N+](=O)[O-])CC1C(C(=O)O)N2 (configuration not stated)	64*	-3	-10	-4
COc1cccc(C(=O)NNC2=C(C(=O)C(F)(F)F)CCC2)c1	1	0	93*	-6
Oc1cc(-c2cccnc2)cc2cccnc12	54*	3	100*	100*
O=C(O)CN1CCN(C2CCCC2)CC1	-5	x	x	x
COC(=O)c1ccc(NC(=O)COc2cccc3c2OC(C)(C)C3)cc1	46*!	11	11	5
CCCCCCC(N)CC(=O)O (configuration not stated)	-2	4	0	0
CC1(c2ccccc2)CC(C)(C)N2C(=O)C(=C3SC(=S)NC3=O)c3cccc1c32 (configuration not stated)	x	5	100*	100*
CSC(=S)NN=C(C)c1cccc(C)n1	55*	x	x	x
CN1CCN(NC(=O)CSc2cccc3cccnc23)CC1	91*	x	x	x
CCCN1CCCc2cc(CCNC(=O)c3ccccc3)ccc21	57	x	x	x
Cc1nnc(SCC2=C(C(=O)O)N3C(=O)C(NC(=O)COc4ccccc4)C3SC2)s1 (configuration not stated)	-8	x	101*	100*
O=S(=O)(c1ccccc1F)N1CCN(CC(O)c2ccco2)CC1 (configuration not stated)	-5	x	x	x
Cc1ccc(CNc2nccn(-c3cccc(Cl)c3C)c2=O)cc1	46*	x	x	x
O=C(Cc1cc(=O)[nH]c(SCc2ccccc2F)n1)NC1CCCC1	-3	x	x	x
